# Data as given in the supplement of paper PMC6897291.
# Experiments:
# U-2932 [1] = assay: growth inhibition by drug alone (1 - RLU/untreated control) (fraction); higher = stronger inhibition; settings: 177Lu-lilotomab satetraxetan 0 ug/ml
# Outline: (§1)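 Growth inhibition was calculated from RealTime-Glo RLU against untreated no-drug wells. Values equal 1 − RLU/mean of 48 untreated no-drug wells per plate, read daily from day 3 after 1 h at 37°C. RIVA and U-2932 cells, with or without 18 h pretreatment by a radiolabelled anti-CD37 antibody conjugate (~600 MBq/mg; 0.5 µg/ml RIVA, 1 µg/ml U-2932), were washed and plated at 3,000 cells/well on compound-printed plates at 10/100 nM (RIVA) or 10/1,000 nM (U-2932).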
# RIVA [2] = assay: as above; settings: 177Lu-lilotomab satetraxetan 0 ug/ml
# Outline: as §1
# U-2932 [3] = assay: growth inhibition by drug plus 177Lu-lilotomab satetraxetan (1 - RLU/untreated control) (fraction); higher = stronger inhibition; settings: 177Lu-lilotomab satetraxetan 1 ug/ml
# Outline: as §1
# RIVA [4] = assay: as above; settings: 177Lu-lilotomab satetraxetan 0.5 ug/ml
# Outline: as §1
Compound,"growth inhibition by drug alone (U-2932 [1]; 10 nM, time (day): 3)","growth inhibition by drug alone (U-2932 [1]; 10 nM, time (day): 4)","growth inhibition by drug alone (U-2932 [1]; 10 nM, time (day): 5)","growth inhibition by drug alone (U-2932 [1]; 10 nM, time (day): 6)","growth inhibition by drug alone (U-2932 [1]; 1000 nM, time (day): 3)","growth inhibition by drug alone (U-2932 [1]; 1000 nM, time (day): 4)","growth inhibition by drug alone (U-2932 [1]; 1000 nM, time (day): 5)","growth inhibition by drug alone (U-2932 [1]; 1000 nM, time (day): 6)","growth inhibition by drug alone (RIVA [2]; 10 nM, time (day): 3)","growth inhibition by drug alone (RIVA [2]; 10 nM, time (day): 4)","growth inhibition by drug alone (RIVA [2]; 10 nM, time (day): 5)","growth inhibition by drug alone (RIVA [2]; 10 nM, time (day): 6)","growth inhibition by drug alone (RIVA [2]; 100 nM, time (day): 3)","growth inhibition by drug alone (RIVA [2]; 100 nM, time (day): 4)","growth inhibition by drug alone (RIVA [2]; 100 nM, time (day): 5)","growth inhibition by drug alone (RIVA [2]; 100 nM, time (day): 6)","growth inhibition by drug plus 177Lu-lilotomab satetraxetan (U-2932 [3]; 10 nM, time (day): 3)","growth inhibition by drug plus 177Lu-lilotomab satetraxetan (U-2932 [3]; 10 nM, time (day): 4)","growth inhibition by drug plus 177Lu-lilotomab satetraxetan (U-2932 [3]; 10 nM, time (day): 5)","growth inhibition by drug plus 177Lu-lilotomab satetraxetan (U-2932 [3]; 10 nM, time (day): 6)","growth inhibition by drug plus 177Lu-lilotomab satetraxetan (U-2932 [3]; 1000 nM, time (day): 3)","growth inhibition by drug plus 177Lu-lilotomab satetraxetan (U-2932 [3]; 1000 nM, time (day): 4)","growth inhibition by drug plus 177Lu-lilotomab satetraxetan (U-2932 [3]; 1000 nM, time (day): 5)","growth inhibition by drug plus 177Lu-lilotomab satetraxetan (U-2932 [3]; 1000 nM, time (day): 6)","growth inhibition by drug plus 177Lu-lilotomab satetraxetan (RIVA [4]; 10 nM, time (day): 3)","growth inhibition by drug plus 177Lu-lilotomab satetraxetan (RIVA [4]; 10 nM, time (day): 4)","growth inhibition by drug plus 177Lu-lilotomab satetraxetan (RIVA [4]; 10 nM, time (day): 5)","growth inhibition by drug plus 177Lu-lilotomab satetraxetan (RIVA [4]; 10 nM, time (day): 6)","growth inhibition by drug plus 177Lu-lilotomab satetraxetan (RIVA [4]; 100 nM, time (day): 3)","growth inhibition by drug plus 177Lu-lilotomab satetraxetan (RIVA [4]; 100 nM, time (day): 4)","growth inhibition by drug plus 177Lu-lilotomab satetraxetan (RIVA [4]; 100 nM, time (day): 5)","growth inhibition by drug plus 177Lu-lilotomab satetraxetan (RIVA [4]; 100 nM, time (day): 6)"
N#CC(c1ccnc(NCCc2cccnc2)n1)c1nc2ccccc2s1 (centres undefined) [JNK Inhibitor V],-0.0956,-0.056,-0.0395,0.0624,-0.154,-0.122,-0.116,-0.143,-0.285,-0.269,-0.297,-0.462,-0.33,-0.412,-0.338,-0.441,-0.113,-0.0825,-0.0367,0.103,-0.0869,-0.00408,0.0113,0.0923,0.255,0.419,0.467,0.481,0.265,0.376,0.381,0.353
O=C(Nc1ccccc1-c1cn2c(CN3CCNCC3)csc2n1)c1cnc2ccccc2n1,0.102,0.0775,-0.0151,-0.0612,0.0868,0.0879,0.00704,-0.1,0.0628,0.0902,0.0591,-0.163,-0.0368,-0.02,-0.0409,-0.193,0.0225,0.0594,0.101,0.14,0.141,0.171,0.103,0.146,0.404,0.522,0.563,0.562,0.418,0.513,0.516,0.514
COc1nc(C)cnc1NS(=O)(=O)c1cccnc1-c1ccc(-c2nnco2)cc1 [Zibotentan (ZD4054)],-0.02,-0.0119,-0.0937,-0.23,-0.0348,-0.00699,-0.0784,-0.143,0.00676,-0.0294,-0.0678,-0.248,-0.0338,-0.0394,-0.0583,-0.115,-0.0217,0.0145,0.00284,0.0711,-0.0714,0.0154,-0.0042,-0.0452,0.387,0.514,0.537,0.542,0.388,0.485,0.494,0.461
CC1=C(/C=C/C(C)=C/C=C/C(C)=C/C(=O)Nc2ccc(O)cc2)C(C)(C)CCC1 [Fenretinide],0.0635,0.0202,-0.0163,-0.136,0.757,0.403,0.216,0.00716,-0.0432,-0.0451,-0.13,-0.456,-0.388,-0.302,-0.337,-0.461,0.0221,0.0894,0.138,0.148,0.704,0.374,0.313,0.295,0.515,0.573,0.583,0.583,0.435,0.504,0.521,0.541
O=c1cc(N2CCOCC2)oc2c(-c3ccccc3)cccc12,0.0578,0.0496,-0.0145,-0.0318,0.0577,0.0696,0.0149,-0.0509,0.12,0.0305,-0.0125,-0.181,0.0387,0.0134,-0.0363,-0.116,0.00353,0.0372,0.0314,0.0726,0.0169,0.0857,0.0428,0.0454,0.442,0.529,0.563,0.58,0.423,0.463,0.473,0.446
CC[C@]1(O)C[C@@H]2CN(CCc3c([nH]c4ccccc34)[C@@](C(=O)OC)(c3cc4c(cc3OC)N(C)[C@H]3[C@@](O)(C(=O)OC)[C@H](OC(C)=O)[C@]5(CC)C=CCN6CC[C@]43[C@@H]65)C2)C1 [Vinblastine],0.125,0.0844,0.0429,0.00677,0.942,0.96,0.971,0.978,0.0866,0.101,0.0372,-0.193,0.546,0.442,0.393,0.337,0.0509,0.085,0.136,0.198,0.96,0.973,0.981,0.984,0.383,0.503,0.523,0.53,0.574,0.643,0.659,0.668
NC(=O)c1ccc2nc(-c3ccc(Oc4ccc(Cl)cc4)cc3)[nH]c2c1,0.00125,0.0235,0.00264,-0.0848,-0.16,-0.101,-0.0954,-0.129,-0.00863,-0.0511,-0.0793,-0.24,-0.111,-0.096,-0.133,-0.184,0.0152,0.0513,0.0592,0.129,-0.283,-0.107,-0.0258,0.0425,0.4,0.51,0.52,0.516,0.455,0.517,0.523,0.501
